“And” between values parts separate entries of the source, which are not always exact repeats. Equal entries are not always repeated. About 83,000 compounds went through this panel and 20% of them were active in at least one assay; those are over-represented in the sample as a whole.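 Interpretation: 100, growth as untreated; towards 0, rising growth inhibition; 0, no net growth; 0 to -100, cell death. Compounds scoring below 10 were considered active.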 The source made the active and inactive calls.

The test system of the experiment is MDA-MB-468 breast. As to the kind of experiment: NCI-60 one-dose screen, 48 h (100 = growth as untreated, 0 = no growth, -100 = all killed). Particulars: 10 µM unless noted.
Turning to `O=C(Nc1ccc(-n2cc(-c3ccncc3)c(-c3ccc(O)c(Cl)c3)n2)cc1)c1cc(Cl)cc(Cl)c1`, the growth is 50.6% (inactive). With `C#C[C@]1(O)CC[C@H]2[C@@H]3CC=C4c5sc(-c6ccccn6)nc5CC[C@]4(C)[C@H]3CC[C@@]21C`, the growth was 89.2% (inactive). With `COc1ccc2nc3cc(Cl)ccc3c(Nc3ccc(O)cc3)c2c1` the figure was 46% (inactive); with `O=C(C[Si](CC(=O)c1cccc(C(F)(F)F)c1)CC(=O)c1cccc(C(F)(F)F)c1)c1cccc(C(F)(F)F)c1`, 91% (inactive). The value for `Cc1[nH]c2ncnc(Oc3ccc(NC(=O)Nc4ccc(Cl)c(C(F)(F)F)c4)cc3)c2c1C` was 69.5% (inactive); that for `Cc1cc(-c2ccccc2)c(C)n1Cc1ccc(Cl)cc1` was 27.7% (inactive); that for `CCN(CC)Cc1cc2[nH]c3c4ccc(Cl)cc4ncc3c2cc1OC` was -12.8% (active) and -25.8% (active). With `Nc1c(C(=O)Nc2ccc(Cl)cc2)cc(-c2nc3ccccc3s2)c(=O)n1NS(=O)(=O)c1ccc(Cl)cc1` the figure was 110% (inactive). With `CC(=O)O[C@]1(C)C[C@H](O)[C@]2(O)C=CO[C@H](O[C@@H]3O[C@H](CO)[C@@H](O)[C@H](O)[C@H]3O)[C@@H]21`, the growth is 96.8% (inactive).

Take `COC(=O)C1=C(C)NC(C)=C(C(=O)OCC(C)C)C1c1ccccc1[N+](=O)[O-]` (stereo not given): the growth was 44.7% (inactive). Regarding `CCCCCCCCCCCCOc1ccccc1C=O`, the growth is 91.3% (inactive). Turning to `CCO/C=N/C1=C(C#N)C(c2ccc(Cl)cc2)c2c(c3ccccc3n(C)c2=O)O1` (stereo not given), the growth is 54% (inactive). In the case of `CCCCCCCC/C=C\CCCCCCCC(=O)OCCCCCC`, the growth is 95.8% (inactive).

Regarding `Cc1ccc(NS(=O)(=O)c2ccc3c(c2)C2OCCC2C(c2ccc(C(=O)C(C)C)cc2)N3)cc1C` (stereo not given), the growth is -4.81% (active). Consider `COC(=O)c1[nH]nc2c1C1(C(=O)N(C)c3ccccc31)C(C#N)=C(N)O2` (stereo not given), for which the growth is 97.5% (inactive). With `COc1ccc(-c2nc3sc(-c4ccccc4)c(-c4ccccc4)n3c2/C=C/C(=O)c2ccccn2)cc1` the figure was 60% (inactive); with `CCOc1ccc(-n2c(-c3cc(OC)c(OC)c(OC)c3)nnc2-c2ccc(OC)cc2N)cc1`, 1.83% (active). The value for `CCOC(=O)C1C(=O)C=C(c2cnccn2)CC1c1ccc(OC)c(OC)c1` (stereo not given) was 108% (inactive). With `COc1ccc(-c2cc(-c3cc(OC)ccc3O)[nH]c(=O)c2C#N)cc1` the figure was 59.5% (inactive); with `C=C(C)[C@@H]1CC[C@]2(COP(=O)(OCC)OCC)CC[C@]3(C)[C@H](CC[C@@H]4[C@@]5(C)CC[C@H](OP(=O)(OCC)OCC)C(C)(C)[C@@H]5CC[C@]43C)[C@@H]12`, 22.1% (inactive). For `O=C1Nc2cc(-c3ccc(NC(=O)C4CC4)cc3)ccc2/C1=C/c1ccc[nH]1`, the growth is 0.756% (active). With `CCN=C1C=CC(=C(c2ccc(N(CC)CC)cc2)c2ccc(N(CC)CC)cc2)c2ccccc21` the figure was -74.1% (active); with `COc1ccc(NC(=O)Nc2ccc3c(ccn3C(=O)c3cccc(F)c3)c2)cc1`, 86.6% (inactive); with `CC(C)[C@H](CN)NC[C@H](C)NS(=O)(=O)c1ccc(C(C)(C)C)cc1`, 86.5% (inactive). As for `O=C(N/N=C/c1ccc([N+](=O)[O-])s1)c1[nH]c2ccc(Br)cc2c1-c1ccccc1`, the growth was 24.8% (inactive).

On to `C#CCOc1ccc(C(Nc2cc(Cl)ccc2Cl)c2nnnn2C2CCCCC2)cc1` (stereo not given), for which the growth is 88.5% (inactive). Consider `CC1CN(C(C)C)C(=S)N(c2ccccc2)C1=O` (stereo not given), for which the growth was 84.3% (inactive). With `O=C(CCc1nnc(Cn2ccnc2)o1)c1nc2ccccc2[nH]1` the figure was 108% (inactive); with `CCOc1cccnc1/C=N/NC(N)=S`, 52.7% (inactive); with `COC(=O)[C@H](NC(=O)C1(C)CCC[C@]2(C)[C@H]3C[C@H]4C(C(C)C)=C[C@]3(CC[C@@H]12)[C@@H]1C(=O)CCC(=O)[C@@H]14)C(C)C` (stereo not given in full), 101% (inactive). With `C#CCn1cnc2c(Nc3cccc(NC(=O)C=C)c3)ncnc21`, the growth is 78% (inactive).

In the case of `CC(=O)[C@@H]1CC[C@]2(C(=O)n3ccnc3)CC[C@]3(C)[C@H](CC[C@@H]4[C@@]5(C)Cc6c([nH]c7ccccc67)C(C)(C)[C@@H]5CC[C@]43C)[C@@H]12`, the growth is 90.8% (inactive).

As to `C=Cc1nn2c(CCC(=O)c3nc4ccccc4[nH]3)nnc2s1`, the growth is 110% (inactive). The value for `O=C1/C(=C/c2ccc(O)cc2)Cc2ccc(Cl)cc21` was 65% (inactive); that for `Cc1cc(Nc2cc(N3CCN(C)CC3)nc(Sc3ccc(NC(=O)C4CC4)cc3)n2)n[nH]1` was 46.7% (inactive).

The values are drawn from PubChem BioAssay (NCI).
